The nature of assay [1]: qHTS assay to identify small molecule antagonists of the glucocorticoid receptor (GR) signaling pathway - cell viability counter screen (AID 720693). Also: nearly all actives have a fitted effect of over 55% in size. Also: potency is read from the fitted curve at half-maximal effect. A general note: Quantitative high-throughput screening tests each substance at several concentrations.
Assay [2] can be described thus: qHTS assay for identifying genotoxic compounds that show differential cytotoxicity against isogenic chicken DT40 cell lines with known DNA damage response pathways - wild type cell line (AID 743012). Also: nearly all actives have a fitted effect of over 60% in size. Also: potency is read from the fitted curve at half-maximal effect. The method, boiled down:
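First, wild type DT40 cells were plated at 300 per well and equilibrated about 0.5 h at 37 C/5% CO2. Next, compounds in DMSO were added and exposure lasted 40 h. Finally, CellTiter-Glo was added for 30 min at room temperature and luminescence recorded.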

Assay [3] is described as follows: qHTS assay for identifying genotoxic compounds that show differential cytotoxicity against isogenic chicken DT40 cell lines with known DNA damage response pathways - Rev3 mutant cell line (AID 743014). Also: nearly all actives have a fitted effect of over 55% in size. Also: potency is read from the fitted curve at half-maximal effect.
A short description of assay [4]: qHTS assay for identifying genotoxic compounds that show differential cytotoxicity against isogenic chicken DT40 cell lines with known DNA damage response pathways - Rad54/Ku70 mutant cell line (AID 743015). Also: nearly all actives have a fitted effect of over 60% in size. Also: potency is read from the fitted curve at half-maximal effect.
Assay [5] can be described thus: qHTS assay to identify small molecule antagonists of the androgen receptor (AR) signaling pathway - cell viability counter screen (AID 743033; also: nearly all actives have a fitted effect of over 45% in size; also: potency is read from the fitted curve at half-maximal effect).
Assay [6] is described as follows: qHTS assay to identify small molecule antagonists of the estrogen receptor alpha (ER-alpha) signaling pathway using the BG1 cell line (AID 743080; calls by dose curve;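 also: BG1 cells stimulated with 17beta-estradiol alongside compound; nearly all actives have a fitted effect of over 25% in size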; also: potency is read from the fitted curve at half-maximal effect). The method, boiled down:
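BG1Luc4E2, endogenous ER-alpha, 4xERE-luc; 5 d charcoal-stripped FBS, phenol red free; 24 h plating; cpd + 17beta-estradiol 21.5 h, 37 C/5% CO2; CellTiter-Fluor viability 30 min, then ONE-Glo luciferase 30 min RT.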

Assay [7] can be described thus: qHTS assay to identify small molecule antagonists of the estrogen receptor alpha (ER-alpha) signaling pathway using the BG1 cell line - cell viability counter screen (AID 743081).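 Also: compound given together with 17beta-estradiol as the ER stimulus; % is scaled to controls: 0 for no effect and ±100 for the full control effect; nearly all actives have a fitted effect of over 45% in size.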
In assay [8] the target is Aromatase (Homo sapiens) (UniProt P11511). The experiment in a line: qHTS assay to identify aromatase inhibitors (AID 743083). Also: nearly all actives have a fitted effect of over 55% in size. Also: potency is read from the fitted curve at half-maximal effect.
Assay [9] in a line: qHTS assay to identify small molecule antagonists of the androgen receptor (AR) signaling pathway using the MDA cell line - cell viability counter screen (AID 743041; also: nearly all actives have a fitted effect of over 45% in size; also: potency is read from the fitted curve at half-maximal effect). In short, it runs like this: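 Same-well cytotoxicity was assessed by CellTiter-Fluor in MDA-kb2 AR-luc cells after 16 h of compound treatment under R1881 agonism.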
A short description of assay [10]: qHTS assay to identify small molecule antagonists of the thyroid receptor (TR) signaling pathway - cell viability counter screen (AID 743064). Also: nearly all actives have a fitted effect of over 50% in size. Also: potency is read from the fitted curve at half-maximal effect. The method, boiled down:
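GH3.TRE-Luc rat pituitary cells carrying a TRE-luciferase reporter were treated with compound plus 1 nM T3 (final) for 23.5 h at 37 °C. Viability was then read in the same wells by CellTiter-Fluor fluorescence after a further 30 min.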

The test system of assay [11] is thyroid hormone receptor (rat, GH3 cells). The experiment in a line: qHTS assay to identify small molecule agonists of the thyroid receptor (TR) signaling pathway (AID 743066; calls by dose curve; also: % is scaled to controls: 0 for no effect and ±100 for the full control effect).
The nature of assay [12]: qHTS assay to identify small molecule antagonists of the estrogen receptor alpha (ER-alpha) signaling pathway - cell viability counter screen (AID 743074; calls by dose curve;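 also: HEK293 cells carrying ER-alpha-UAS-bla reporter stimulated with 17beta-estradiol; nearly all actives have a fitted effect of over 45% in size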; also: potency is read from the fitted curve at half-maximal effect).
Assay [13] can be described thus: qHTS assay to identify small molecule antagonists of the thyroid receptor (TR) signaling pathway (AID 743065). Also: nearly all actives have a fitted effect of over 55% in size. Also: potency is read from the fitted curve at half-maximal effect. In short, it runs like this: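 GH3.TRE-Luc rat pituitary cells (two TREs driving luciferase) were dosed with compound, then stimulated with 1 nM T3 (final) for 23.5 h at 37 C. ONE-Glo luminescence was the read-out, with CellTiter-Fluor fluorescence as the cytotoxicity counter-screen.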

The target in assay [14] is Androgen receptor (Homo sapiens) (UniProt P10275). In words: qHTS assay to identify small molecule agonists of the androgen receptor (AR) signaling pathway using the MDA cell line (AID 743040; also: % is scaled to controls: 0 for no effect and ±100 for the full control effect; nearly all actives have a fitted effect of over 20% in size). The method, boiled down: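 Human breast carcinoma MDA-kb2 reporter cells (MMTV-luc, AR/GR elements) were treated for 16 h at 37C in 0% CO2 following a 5 h settling period. Signal was quantified by ONE-Glo luminescence.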

Assay [15] shares this target. The experiment in a line: qHTS assay to identify small molecule antagonists of the androgen receptor (AR) signaling pathway using the MDA cell line (AID 743042). In short, it runs like this: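 MDA-kb2 breast carcinoma cells carrying MMTV-luciferase (AR/GR responsive) were co-treated with compounds and the agonist R1881 for 16 h at 37C. Inhibition read as ONE-Glo luminescence; CellTiter-Fluor fluorescence measured in parallel for cytotoxicity.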

The target in assay [16] is Estrogen receptor (Homo sapiens) (UniProt P03372). The experiment in a line: qHTS assay to identify small molecule antagonists of the estrogen receptor alpha (ER-alpha) signaling pathway (AID 743069; active = well fitted curve in the direction sought with a large enough effect in the signal ratio in the repeat runs, not every such curve was filed as active; inconclusive = weak or mixed curves, or effect the other way; inactive = no such curve, though single readings can be large or run the other way; the % refers to the signal ratio; also: potency is read from the fitted curve at half-maximal effect). The method, boiled down: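 Reporter cells (ER-alpha-bla, HEK293 background) are conditioned overnight in stripped-serum medium (2% charcoal-stripped FBS). Compound and 17beta-estradiol exposure runs 18 hr at 37C, 5% CO2.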

The target is the same in assay [17]. In words: qHTS assay to identify small molecule agonists of the estrogen receptor alpha (ER-alpha) signaling pathway (AID 743075; calls by dose curve;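 also: HEK293 GripTite cells with ER-alpha and UAS-driven beta-lactamase reporter; % is scaled to controls: 0 for no effect and ±100 for the full control effect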). The settings on record: HEK293 ER-alpha-UAS-bla, beta-lactamase FRET ratio, 18 h; activation: at 70.1 µM (top of the series).
For assay [18] the target is unchanged. The experiment in a line: qHTS assay to identify small molecule agonists of the estrogen receptor alpha (ER-alpha) signaling pathway using the BG1 cell line (AID 743079). Also: % is scaled to controls: 0 for no effect and ±100 for the full control effect; nearly all actives have a fitted effect of over 20% in size. The settings on record: BG1Luc4E2 cells, ERE-luciferase agonist, 22 h.

Where “and” joins values, the source holds several entries; their conditions need not be identical. Equal entries are not always repeated. A structure can be active in one record and inactive in another. Calls of active or inactive are those of the source. Unless noted, calls follow the shape of the dose curve; as a rule, active = well fitted curve in the direction sought with a large enough effect in the repeat runs; inconclusive = weak or mixed curves; inactive = no such curve, though single readings can be large; an effect the other way counts as inactive or inconclusive.

Aromatase (Homo sapiens), sequence (P11511 whole entry, looked up): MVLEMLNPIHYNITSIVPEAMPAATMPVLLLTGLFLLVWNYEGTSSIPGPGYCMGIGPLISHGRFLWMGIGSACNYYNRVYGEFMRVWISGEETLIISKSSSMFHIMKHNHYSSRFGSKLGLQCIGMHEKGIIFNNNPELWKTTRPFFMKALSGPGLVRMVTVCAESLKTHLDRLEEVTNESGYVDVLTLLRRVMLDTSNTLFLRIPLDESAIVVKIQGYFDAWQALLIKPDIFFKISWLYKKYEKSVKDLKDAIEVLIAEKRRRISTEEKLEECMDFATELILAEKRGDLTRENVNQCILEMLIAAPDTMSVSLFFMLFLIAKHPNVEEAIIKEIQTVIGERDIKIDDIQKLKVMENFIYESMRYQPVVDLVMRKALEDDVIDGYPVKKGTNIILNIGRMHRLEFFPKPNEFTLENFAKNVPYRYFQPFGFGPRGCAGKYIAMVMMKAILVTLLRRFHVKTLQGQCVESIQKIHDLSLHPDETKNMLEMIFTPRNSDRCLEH
Androgen receptor (Homo sapiens), sequence (P10275 whole entry, looked up): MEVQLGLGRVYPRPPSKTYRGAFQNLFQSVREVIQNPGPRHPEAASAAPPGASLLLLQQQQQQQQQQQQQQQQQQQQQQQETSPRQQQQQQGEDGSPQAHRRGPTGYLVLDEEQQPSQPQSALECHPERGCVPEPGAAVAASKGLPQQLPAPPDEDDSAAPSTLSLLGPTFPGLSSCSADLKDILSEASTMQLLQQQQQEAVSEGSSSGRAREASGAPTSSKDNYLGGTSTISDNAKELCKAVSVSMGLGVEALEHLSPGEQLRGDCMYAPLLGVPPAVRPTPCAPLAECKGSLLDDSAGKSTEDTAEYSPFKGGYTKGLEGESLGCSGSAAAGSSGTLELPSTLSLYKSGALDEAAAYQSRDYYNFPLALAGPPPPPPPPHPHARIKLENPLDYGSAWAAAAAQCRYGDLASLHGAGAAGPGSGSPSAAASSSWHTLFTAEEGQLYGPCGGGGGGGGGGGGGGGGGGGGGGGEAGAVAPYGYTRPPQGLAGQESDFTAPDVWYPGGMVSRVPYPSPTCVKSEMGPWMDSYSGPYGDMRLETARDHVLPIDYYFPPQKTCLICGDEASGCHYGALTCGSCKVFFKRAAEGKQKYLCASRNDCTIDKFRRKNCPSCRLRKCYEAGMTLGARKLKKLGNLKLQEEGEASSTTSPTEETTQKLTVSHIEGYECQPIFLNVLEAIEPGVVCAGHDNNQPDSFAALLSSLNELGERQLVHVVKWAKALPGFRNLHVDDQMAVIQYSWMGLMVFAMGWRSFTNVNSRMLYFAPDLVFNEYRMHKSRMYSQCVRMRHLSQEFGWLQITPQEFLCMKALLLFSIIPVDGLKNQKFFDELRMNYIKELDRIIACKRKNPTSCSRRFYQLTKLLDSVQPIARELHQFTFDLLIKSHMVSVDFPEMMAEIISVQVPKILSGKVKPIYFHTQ
Estrogen receptor (Homo sapiens), sequence (P03372 whole entry, looked up): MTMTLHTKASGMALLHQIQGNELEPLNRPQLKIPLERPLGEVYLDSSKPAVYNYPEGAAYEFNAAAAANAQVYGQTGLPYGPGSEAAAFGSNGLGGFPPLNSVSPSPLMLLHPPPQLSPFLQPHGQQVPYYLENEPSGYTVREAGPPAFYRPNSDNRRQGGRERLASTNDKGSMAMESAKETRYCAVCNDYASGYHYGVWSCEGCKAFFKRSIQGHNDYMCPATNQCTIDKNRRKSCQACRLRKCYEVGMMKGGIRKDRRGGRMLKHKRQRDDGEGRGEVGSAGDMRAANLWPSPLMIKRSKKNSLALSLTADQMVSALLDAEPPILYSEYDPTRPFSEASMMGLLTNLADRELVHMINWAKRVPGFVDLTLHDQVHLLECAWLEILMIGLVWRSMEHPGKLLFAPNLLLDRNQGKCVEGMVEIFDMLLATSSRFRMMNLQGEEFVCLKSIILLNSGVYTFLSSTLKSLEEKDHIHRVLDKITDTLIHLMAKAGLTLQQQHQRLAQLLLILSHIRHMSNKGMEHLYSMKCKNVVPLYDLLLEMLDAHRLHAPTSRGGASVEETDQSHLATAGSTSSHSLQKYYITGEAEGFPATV

Consider `CCOc1nc2cccc(C(=O)OC(C)OC(=O)OC3CCCCC3)c2n1Cc1ccc(-c2ccccc2-c2nn[nH]n2)cc1` (stereo not given), for which the Potency in [1] is 38.9 µM (active); in assay [2] it was 34.3 µM (active); in [3] it was 19.3 µM (active); in [4], 17.2 µM (active); in [5] it was 30.9 µM (active); in assay [8], 48.5 µM (active). Moreover, the Potency result in assay [6] and in [7] was “inactive” in each case.

Take `Oc1ccc2cc(SSc3ccc4cc(O)ccc4c3)ccc2c1`: the Potency result in [1], in assay [9], in assay [11], in assay [12] and in assay [7] was “inactive” in each case. Further, the Potency in assay [2] is 24.3 µM (active); in assay [3], 19.4 µM (active) and 21.7 µM (active); in assay [4], 24.4 µM (active) and 27.3 µM (active); in [10], “inactive and 61.1 µM (active)”.

For the compound `CCN(CC)CCCC(C)Nc1c2ccc(Cl)cc2nc2ccc(OC)cc12` (stereo not given), the Potency entry in assay [1], in assay [5], in [12] and in assay [8] was “inactive” each time. Also, the Potency is 5.31 µM (active) in [2], 5.96 µM (active) in assay [3] and 6.68 µM (active) in assay [4].

Turning to `OC1(c2ccc(Cl)c(C(F)(F)F)c2)CCN(CCCC(c2ccc(F)cc2)c2ccc(F)cc2)CC1`, the Potency in assay [1] is 15.1 µM (active); in [2] it was 4.22 µM (active); in assay [3], 7.5 µM (active); in [4], 5.96 µM (active); in [10], 5.96 µM (active); in [13], 5.96 µM (active). The Potency is 26.8 µM (active) in [12] and 7.5 µM (active) in assay [8]. Besides, the Potency entry in assay [9] and in assay [7] was “inactive” in each case.

For `O=C(OCC(COC(=O)c1ccccc1)(COC(=O)c1ccccc1)COC(=O)c1ccccc1)c1ccccc1`, the Potency entry in assay [1], in [2], in assay [3], in assay [4], in [5] and in assay [9] was “inactive” throughout. For the same compound, the Potency entry in assay [13], in [11], in [12], in [7] and in [8] was “inactive” in each case.

Consider `CCN(Cc1cccnc1)C(=O)c1cccc(Cl)c1[C@]1(C)C(=O)N(Cc2ccc(OC)cc2OC)c2ccc(Cl)cc21`, for which the Potency result in [1], in assay [14], in assay [11] and in assay [12] was “inactive” each time. Besides, the Potency in [2] was 5.09 µM (active); in assay [3] it was 7.19 µM (active); in assay [4] it was 5.09 µM (active); in assay [15] it was 12.8 µM (active); in [10], 4.54 µM (active); in [13] it was 2.55 µM (active). Also, the Potency in [8] was 16.1 µM (active).

With `COC(=O)C1=C(C)NC(C)=C(C(=O)OCC(C)C)C1c1ccccc1[N+](=O)[O-]` (stereo not given), the Potency entry in [1], in assay [11], in [12], in assay [17] and in [7] was “inactive” in each case. The Potency in [2] was 5.31 µM (active) and 3.86 µM (active); in [3], 10.6 µM (active) and 4.33 µM (active); in [4], 8.41 µM (active) and 5.45 µM (active); in assay [5], 43.6 µM (active); in assay [10] it was 33.5 µM (active) and 68.6 µM (active); in assay [13] it was 29.8 µM (active) and 54.5 µM (active). In addition, the Potency in assay [16] is 54.9 µM [inconclusive] (active); in assay [8], 33.5 µM (active) and 61.1 µM (active).

As to `OCCN1CCN(CC/C=C2/c3ccccc3Sc3ccc(C(F)(F)F)cc32)CC1`, the Potency result in assay [1], in assay [14], in [16], in assay [17], in assay [6] and in assay [7] was “inactive” in each case. Further, in assay [8], the Potency entry is “inactive”. For the same compound, the Potency was 9.44 µM (active) in [2]; 13.3 µM (active) in [3]; 11.9 µM (active) in assay [4]; 15 µM (active) in assay [10]; 11.9 µM (active) in [13]. For the same compound, in assay [18] (at 70.3 µM (top of the series)), the activation is -29.2% (inactive).

In the case of `COc1c(C)c2c(c(O)c1C/C=C(\C)CCC(=O)O)C(=O)OC2`, the Potency result in assay [1], in assay [9], in [11], in [12], in assay [7] and in [8] was “inactive” throughout. Moreover, the Potency in assay [2] was 0.16 µM (active); in assay [3], 0.16 µM (active); in assay [4], 0.202 µM (active); in assay [10] it was 0.717 µM (active); in assay [13], 0.507 µM (active); in assay [16], 0.512 µM [inconclusive] (active).

Turning to `CCCCC(CC)CN=C(N)NC(N)=NCCCCCCN=C(N)NC(N)=NCC(CC)CCCC` (stereo not given), the Potency was 19 µM (active) in [1]; 8.41 µM (active) in assay [2]; 11.9 µM (active) in [3]; 10.6 µM (active) in assay [4]; 26.6 µM (active) in assay [9]; 16.8 µM (active) in [15]. Further, the Potency is 7.5 µM (active) in [10], 6.68 µM (active) in [13], 10.7 µM (active) in assay [12] and 18.8 µM (active) in [8]. For the same compound, the Potency result in assay [14] is “inactive”.

Regarding `Cc1cccc(CN2CCN(C(c3ccccc3)c3ccc(Cl)cc3)CC2)c1` (stereo not given), the Potency result in assay [1], in [5], in assay [9], in assay [16], in assay [12] and in assay [17] was “inactive” each time. Moreover, the Potency result in [7] and in [8] was “inactive” each time. In addition, the Potency in assay [2] was 9.02 µM (active); in [3], 5.07 µM (active); in assay [4] it was 9.02 µM (active); in assay [10] it was 12.7 µM (active). For the same compound, in assay [18] (at 32.5 µM (top of the series)), the activation is -3.05% (inactive).

For the compound `Oc1ccc(C2(c3ccc(O)cc3)CC3CC2C2CCCC32)cc1` (stereo not given), the Potency entry in [1], in assay [2], in assay [3], in assay [4], in assay [14] and in assay [11] was “inactive” each time. The Potency result in [7] is “inactive”. In addition, the Potency was 26.2 µM (active) in assay [10]; 29.4 µM (active) in assay [13]; 0.0592 µM [inconclusive] (active) in [16]; 1.31 µM (active) in [6]; 1.86 µM (active) in assay [8].

Take `Cc1[nH]cnc1C[C@H]1CCc2c(C)c3ccccc3n2C1=O`: the Potency result in assay [1], in assay [9], in [12], in assay [7] and in assay [8] was “inactive” each time. Besides, the Potency in assay [2] is 13.3 µM (active) and 26.6 µM (active); in assay [3], 29.8 µM (active) and 21.2 µM (active); in assay [4] it was 23.7 µM (active); in assay [10] it was 13.3 µM (active); in [13], 23.7 µM (active) and 13.3 µM (active).

Source of the values: PubChem BioAssay (Tox21).
